Data on 8 compounds can be found in PubChem BioAssay AID493123 (National Center for Advancing Translational Sciences (NCATS), 2011).

Values without a mark were called inactive. The rule behind the calls is not given here.

This test in a line: Concentration response confirmation assay for small molecule inhibitors of Shiga toxin. Conditions: cell-based concentration response; series mostly up to 76.6 µM; activity, positive = inhibition: at the top concentration.
With `COc1ccc(C(C)(C)C)cc1NC(=O)c1ccc2c(c1)SC1=NS(=O)(=O)CCN12`, the “activity, positive = inhibition” value is -12.2%.

As to `C=CCNC(=O)c1ccc(C)c(Br)c1`, the “activity, positive = inhibition” value is 7.16%.

For the compound `CCn1c2ccccc2c2cc(NC(=O)c3cccc([N+](=O)[O-])c3)ccc21`, the “activity, positive = inhibition” value was 7.93%.

As to `CN(C)S(=O)(=O)c1ccc(C(=O)Nc2ccc(CN3CCCC3)cc2)cc1`, the “activity, positive = inhibition” value is -8.06%.

Take `O=C(CC(c1ccccc1)c1cc(Cl)ccc1O)N1CCCC1` (stereo not drawn): the “activity, positive = inhibition” value was -4.24%.

Consider `CCN1C(=O)/C(=C/c2ccc(OC)c(OC)c2)N=C1SCC(=O)NCc1ccco1`, for which the “activity, positive = inhibition” value was 4.82%.

Regarding `CC1CCC/C=C/C2CC(O)CC2C(O)/C=C/C(=O)O1` (stereo not drawn), the “activity, positive = inhibition” value was 2.01%.

With `Cc1cccc(NC(=O)CCN2C(=O)c3ccccc3S2(=O)=O)c1C`, the “activity, positive = inhibition” value was -9.39%.
